From PubChem
Tgondii IFNg = T. gondii growth inhibition with IFN-gamma, primary screen, cell-based; Toxoplasma gondii growth in IFN-gamma-treated host cells; active compounds read low; activity change, negative = inhibition, % (concentration not given with the values); hit rate 3.8% among 69,000; AID 1259416, 2018; in the data active means activity change below about -70%, passing the limit was not always enough;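 further: host cells are HeLa cells infected with Toxoplasma gondii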
* marks the source's active call; other numbers are inactive results; i = inactive; ! = a repeat was not active. This excerpt belongs to a sample that is enriched for hits.

SMILES	Tgondii IFNg
CC(C)NC(=O)N1CCC2(CCC(=O)N2CCN2CCCC2)CC1	-9
CC(C)N1CCOCC1c1nccc(NCc2cccnc2)n1 (stereo not given)	-30
Nc1nnc(CSCc2ccc(Cl)cc2Cl)s1	-35
O=C(CCc1nc(-c2cccnc2)no1)NCCc1c[nH]c2ccccc12	118
COc1ccccc1C(=O)N1CCc2c([nH]c3ccccc23)C1c1ccc(Cl)cc1 (stereo not given)	31
COc1ccc(CNc2nc(SCc3ccc(F)cc3)nc3ccccc23)cc1	-70
CCn1c(C2CCN(C(=O)CC3CCS(=O)(=O)C3)CC2)nn(C)c1=O (stereo not given)	-5
Cc1ccc(S(=O)(=O)N2CCC3(CCCN(CC4CCOCC4)C3)C2)cc1 (stereo not given)	26
Cc1cc(-c2cnc(N3CCOCC3)nc2C2CCN(CC3CCC=CO3)CC2)on1 (stereo not given)	38
CCOCC1c2c(cnn2CC2CC2)CCN1C(=O)c1ccoc1 (stereo not given)	135
CN1C(=O)c2cc(NC(=O)c3ccc(C(F)(F)F)cc3)ccc2OC[C@H]2O[C@H](CC(=O)NCc3ccc4c(c3)OCO4)CC[C@@H]21	-75*
Nc1cc(-c2ccc(Cl)cc2)nc(N)n1	100
Cc1nc2ncccn2c1C(=O)NCc1cnn(-c2cccc(F)c2)c1	-1
COc1cccc(NC(=O)c2ccc3c(c2)[nH]c(=O)n3C2CCCCC2)c1	-83*
CSCCC(NC1=NCCN1)C(=O)O (stereo not given)	291
COc1cc2c(cc1NS(=O)(=O)NCc1ccccc1)n(C)c(=O)n2C	11
Oc1ccc(O)c(Cc2nc3ccccc3s2)c1	-93*
Cc1ccc(CC2(NC(=O)c3cnc(C4CC4)[nH]c3=O)CC2)cc1	-3
Cc1c(Cl)c(C(=O)NCC(C)Oc2cccnc2)nn1C (stereo not given)	6
COc1cc(NC(=O)Nc2ccc(-c3nc(-c4cc(C)ccc4C)co3)cc2)cc(OC)c1	-62
CN(C)CCC=C1c2ccccc2CCc2ccccc21	-75*!
Cc1ccc(C)c(-c2coc(-c3ccc(NC(=O)NC4CCCCC4)cc3)n2)c1	2
Cc1ccc(F)cc1S(=O)(=O)N1CCC(c2nc(C(=O)N3CCCCC3)c(C)o2)CC1	-77*
CCOc1ccc(NS(=O)(=O)c2cc3c4c(c2)CCC(=O)N4CCC3)cc1	-37
O=C1NCCN2CCN(Cc3c(-c4ccccc4)nc4ncccn34)CC12 (stereo not given)	-5
SMILES	Tgondii IFNg
Cc1ccc(CC(=O)N2CCC3(CC2)Nc2cc(F)ccc2-n2cccc23)cc1	39
CCN(CC)[C@@H]1CCO[C@]2(CCN(C(=O)Cc3cccc(F)c3)C2)C1	-7
CN(C)CC1COCCN(Cc2cccn2-c2ccc(Cl)cn2)C1 (stereo not given)	5
CCOC(=O)c1nc(Nc2cccc(C)c2)c2ccccc2n1	-10
COc1cc(C(=O)OCCCN(C)C)cc(OC)c1OC	0
C=CCNc1nnc(SCC(=O)N2N=CCC2c2ccccc2)s1 (stereo not given)	20
Cc1ccc(C(NC(=O)CCc2c(C)nn(C)c2C)c2ccncc2)cc1 (stereo not given)	-5
CN(CC1CCN(c2ccccc2)C1)C(=O)c1c(O)cccc1O (stereo not given)	9
COc1ccc(NC(=O)N2C[C@@H]3N[C@H](C2)C3c2ccc(-c3ccncc3)cc2)cc1 (stereo not given in full)	-3
COc1ccc(-c2cccc3c(C(N)=O)cccc23)cn1	14
O=C(Nc1ccc(F)c(Cl)c1)c1c(O)c2cccnc2n(-c2cccc(F)c2)c1=O	-102*
Cc1ccc(Nc2nc(C(=O)NCc3ccccc3)nc3ccccc23)cc1	14
CCCN1C(=O)C2(NCCc3c2[nH]c2ccc(Cl)cc32)c2ccccc21 (stereo not given)	46
CC1=C(C(=O)Nc2cc(C)cc(C)c2)C2(CCN(Cc3ccccc3)CC2)OC1=O	-9
c1cnc(N2CC(c3[nH]nc4ncccc34)C2)nc1	-6
Cc1ncsc1CCNC(=O)C1CC2(CCNCC2)CN1 (stereo not given)	12
C=CCc1c(C)[nH]c2ccc(NC(=O)c3cnc(SC)nc3)cc2c1=O	-51
O=C(NCCc1csc(-c2ccc(F)cc2)n1)c1ccc(Cl)cc1	-55
Cc1ccc(S(=O)(=O)Nc2c(Cl)c(Cl)nc(C#N)c2Cl)cc1	-93*
CCc1ccccc1Nc1noc2c1CN(C(=O)c1ccn(C)n1)CC2	20
O=C1c2ccc3c4c(ccc(c24)C(=O)N1c1ccccn1)C(=O)N(c1ccccn1)C3=O	-90*
Cc1ccc(S(=O)(=O)c2ncsc2SCc2ccc(Cl)cc2Cl)cc1	-94*
CNC(=O)Cn1cc(-c2ccc(F)cc2Cl)cn1	-39
C=CCN1CCN(C(=O)C2COc3ccccc3C2)CC1 (stereo not given)	-5
Cc1ccc(NC(=O)C(CC(C)C)NS(=O)(=O)c2ccc3[nH]c(=O)ccc3c2)cc1F (stereo not given)	-13
SMILES	Tgondii IFNg
CC(C)N1CC2(CCN(Cc3nccn3C)CC2)c2ccccc21	-4
O=C(CCC1CCCC1)N1CCc2c([nH]c3ccccc23)C1c1ccc(Cl)cc1 (stereo not given)	-106*
O=c1c(O)cccc2cc(O)c(O)c(O)c12	12
Cc1cc(C)cc(S(=O)(=O)Nc2ccc3c(c2)CCC(=O)N3CC(C)C)c1	-40
COCCN1CC2(CCC1=O)CCN(C(=O)C1CCOCC1)CC2	2
CCc1ccccc1S(=O)(=O)N1CCc2nc(-c3ccccc3)sc2C1	-68
C#CCOc1ccc(C(=O)N2CCN(c3ccccn3)CC2)cc1	7
COc1ccc(NC(=O)c2nnn(Cc3nc(-c4cccc(OC)c4OC)oc3C)c2C)cc1Cl	32
O=C(c1ccccc1F)N1C[C@H](OCC2CC2)[C@@H]2OCCC[C@@H]21	39
CC(CCn1cccn1)NC(=O)C(C)(C)NC(=O)c1cccs1 (stereo not given)	13
Cn1c(CN(Cc2ccncc2)Cc2ccc(F)cc2)nc2ccccc21	-41
CCN1c2ccccc2-n2cccc2C12CCN(C(=O)Nc1ccccc1C(F)(F)F)CC2	185
O=C(/C=C/c1ccccc1)/C=C/c1ccccc1	-98*
CC1=C(C(=O)NCCCN2CC(C)CC(C)C2)C2(CCCCC2)OC1=O (stereo not given)	-80*
CCCCCN1CC2CN(C(=O)Nc3ccccc3)CC2C1 (stereo not given)	1
COc1ccc(-c2c(C#N)c(N)nc3c2CCc2ccccc2-3)cc1OC	-86*
COc1ccc(CCNC(=O)CSc2nc(C(C)(C)C)nc3ccccc23)cc1OC	-1
CC(C)=CCC/C(C)=C/COc1ccc2ccc(=O)oc2c1	19
O=C(c1cn2cc(Cl)ccc2n1)N1C[C@H]2C[C@H](O)[C@@H](O)C[C@H]2C1	-3
CN(C)C(=O)CN1[C@@H]2CCN(C(=O)CC3CC3)CC[C@@H]2Oc2ccccc2S1(=O)=O	-5
Cc1ccc(C(=O)N2CCN(c3nc(C)nc4sc5c(c34)CCCC5)CC2)cc1	-96*
O=C(Oc1cccc2cccnc12)c1ccccc1	9
COc1cc2oc3cc(OC)c(OC)c(CC=C(C)C)c3c(=O)c2c(O)c1CC=C(C)C	8
CN(Cc1ccco1)Cc1cn(-c2ccccc2)nc1-c1ccc2c(c1)OCO2	-17
c1coc(CNC2CCN(c3ccc4c(c3)OCCO4)CC2)c1	11
